High-throughput results from PubChem.
VACV Venus inh = qHTS for Stage-Specific Inhibitors of Vaccinia Orthopoxvirus: Venus Reporter Primary qHTS; Vaccinia virus Venus reporter expression, fluorescence; Potency, µM (highest dose often 36.5 µM), inactives show at the top dose activity change, negative = inhibition, hits mostly inhibitors; 0.46% of 330,000 active; calls by dose curve; tested in A549 cells; also: potency is read from the fitted curve at half-maximal effect; nearly all actives have a fitted effect of over 30% in size
HCMV antiviral = qHTS Assay for inhibitors of the human cytomegalovirus (HCMV); activity change, negative = inhibition, % at 57.5 µM; HFF cells, HCMV-luciferase reporter, 72 h; active compounds read low; AID 1259415, 2018; 4.5% of 410,000 active; in the data active = activity change below about -60%; inconclusive = no clear call, values can overlap the other calls; inactive = above about -39%
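Two compound doses tested in HFFs infected with HCMV-luciferase, MOI 1 PFU/cell, 72 h at 37C. Lysate luminescence read with OneGlo; data normalized against buffer-only and 10uM Salinomycin inhibitor controls.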
HCV inhibitor = qHTS Assay for Inhibitors of Hepatitis C Virus (HCV); Huh7.5.1 HCVcc-Cre infection, luciferase reporter, 44 h; Potency, µM (top dose mostly 41.8 µM), for the others: at the highest dose activity change, negative = inhibition, most hits filed as inhibitors; 3.4% of 340,000 active; AID 651820, 2012; active = well fitted inhibition curve with a large enough effect; inconclusive = small, poorly fitted or top-dose-only effect, or another doubt; inactive = no such curve, though single readings can be large or run the other way; also: potency is read from the fitted curve at half-maximal effect
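Infectious HCVcc-Cre (~0.5 moi) was added to cells just after compound, with cells seeded 4 h earlier at 1,000 per well. Luciferase activity after 44 h culture reported infection; substrate was incubated 15 min at room temperature before reading.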
VACV mCherry inh = qHTS for Stage-Specific Inhibitors of Vaccinia Orthopoxvirus: mCherry Reporter Primary qHTS | Potency, µM (highest dose often 36.5 µM), for inactives: top-dose activity change, negative = inhibition, usual class: inhibitors | Vaccinia virus mCherry reporter infection, fluorescence | 0.63% of 310,000 active; calls by dose curve; tested in A549 cells; also: potency is read from the fitted curve at half-maximal effect; nearly all actives have a fitted effect of over 35% in size
FMDV antiviral = High Throughput Screening for Foot and Mouth Disease Virus Antivirals | FMDV antiviral cell-based qHTS | Potency, µM (top dose mostly 57.9 µM), inactives show top-dose activity change, negative = inhibition, hits mostly inhibitors | 1.2% of 410,000 active; calls by dose curve; tested in HEK293T cells; also: read-out not given here; potency is read from the fitted curve at half-maximal effect; nearly all actives have a fitted effect of over 45% in size
Numbers without * were called inactive; i = inactive; ? = inconclusive; / = no result shown; ! = a repeat was not active; [ ] = dose if it differs, or a comment. Compounds with a hit are over-represented: about 7.3% of the library has one in this group of screens. % is scaled to controls: 0 for no effect and ±100 for the full control effect.

SMILES | VACV Venus inh | HCMV antiviral | HCV inhibitor | VACV mCherry inh | FMDV antiviral
Cc1onc(-c2c(F)cccc2Cl)c1C(=O)Nc1cccc(S(=O)(=O)NC2=NCCC2)c1 | -18% | -7 | -25% | i | 31%
O=C(N/N=C\c1c(O)ccc2ccccc12)c1ccc(Cn2cccn2)o1 | ? | -99* | ? | 4.5µM* | ?
CCN1CCN(c2sc(S(C)(=O)=O)nc2S(=O)(=O)c2ccc(C)cc2)CC1 | / | -91* | ? | / | 8%
CCN(C[C@H]1N[C@@](Cc2ccccc2)(C(=O)OC)[C@H]2C(=O)N(C)C(=O)[C@@H]12)S(=O)(=O)c1ccc(-c2ccccc2)cc1 | -25% | -27 | 18µM* | -1% | -26%
COc1cc2c(cc1OC)C(C)N(C(=O)c1cc3c(s1)-c1ccccc1OC3)CC2 (centres undefined) | 14% | -20 | 11µM* | 6% | ?
COc1cccc(C(N)c2nc(-c3csc4ccccc34)cs2)c1 (centres undefined) | -13% | / | / | 6% | 11%
Fc1cccc(Cc2c(C3CCCCC3)nc3ccc(Br)cn23)c1 | 6% | -7 | / | 12% | -18%
Cc1cc(N2CCN(c3nc(-c4ccccc4)cs3)CC2)c2ccccc2n1 | -14% | ? | ? | -3% | 28µM*
COc1cc(Cl)c(CN2CCOc3ccc(CN4CCCCC4CO)cc3C2)cc1OC (centres undefined) | -6% | / | / | -12% | -4%
Cc1ccc(C)c(Cn2c(=O)n(CCCCC(=O)NCc3ccc4c(c3)OCO4)c(=O)c3ccccc32)c1 | -28% | 4 | / | ? | -11%
CC(C)(C)C(=O)NC(=S)Nc1cc(C(=O)O)ccc1Cl | -3% | -61* | 12% | -13% | 5%
Cc1ccc2cc(CN(CC3CCCO3)C(=S)Nc3ccccc3)c(=O)[nH]c2c1C (centres undefined) | -17% | -62* | ? | ? | -23%
CCOC(=O)c1cc(-c2ccccc2)n(CC(=O)N(C)c2ccc(OC)cc2)c1C | -4% | 132 | / | -8% | -17%
COc1ccccc1CN1CC(C(=O)NCC2(O)CCCCC2)CCC1=O (centres undefined) | -3% | -64* | / | i | -8%
CCc1cccc(OCC(=O)Nc2cc(S(=O)(=O)N3CCOCC3)ccc2N2CCCC2)c1 | / | 16 | ? | / | 17%
CCOC(=O)N[C@H](C(=O)N1CCC[C@H]1C(=O)NC1CCCC1)c1ccccc1 | / | 6 | / | / | /
O=C1C2CC=CCC2C(=O)N1SC(Cl)(Cl)Cl (centres undefined) | / | -74* | / | / | /
COc1ccc(-c2cc(C(=O)N3CCN(c4ccccc4OC)CC3)c3cc(C(C)C)ccc3n2)cc1 | ? | 21 | / | ? | ?
COc1ccccc1N1CCN(c2ccc(-c3ccccc3)nn2)CC1 | -26% | -96* | ? | ? | -61%
FC(F)(F)c1cc(N2CCNCC2)c2ccccc2n1 | -2% | -7 | -13% | -13% | -5%
Cc1cccc2[nH]c3c(N4CCC5(CC4)OCCO5)ncnc3c12 | / | -16 | 8.9µM* | / | 40µM*
CCc1nc2cccnc2n1-c1ccc(CC(=O)Nc2cccc(C)c2C)cc1 | -9%[7.34 µM] | 1 | / | -9%[7.34 µM] | -13%
CCOC(=O)C1=C(CCc2ccccc2)NC(=O)NC1c1ccc(Br)cc1 (centres undefined) | -24% | -14 | -5% | -1% | -11%
COc1cccc(-c2onc3ccc(C(C)=O)cc23)c1 | / | -70* | ? | / | 16%
O=C(Nc1ccc(CSc2ccccc2)cc1)c1ccco1 | / | -84* | -17% | / | 58%
SMILES | VACV Venus inh | HCMV antiviral | HCV inhibitor | VACV mCherry inh | FMDV antiviral
COc1ccc(CNc2ncc(-c3ccc(F)cc3)n2C)c2ccccc12 | -10% | -84* | 1% | ? | -20%
COc1ccccc1CNc1ncc(-c2ccc(F)cc2)n1C | / | -14 | -10% | / | 14%
CCn1ccc2cc(S(=O)(=O)N3CCCN(C(=O)Nc4ccc(C)cc4Cl)CC3)ccc21 | 1% | -26 | / | -7% | -2%
O=C(c1ccc(-c2ccc(Cl)cc2)o1)N1CCN(c2ccc([N+](=O)[O-])cc2Cl)CC1 | -21% | -80* | ? | -13% | -27%
CN1/C(=C\C=[N+](C)c2ccccc2)C(C)(C)c2ccccc21 | ? | -95* | 11µM* | -11% | /
Cc1c(C)n(Cc2ccccc2)c2ccc(C(=O)OCCCN(C)C)cc12 | -20% | -63* | ? | -8% | -8%
Cc1ccc(-n2ncc3c(NCCc4ccccc4)ncnc32)cc1 | -10% | 70 | / | -9% | 36%
CCOc1ccc(-c2nc(SCC(=O)NC3CCCC3)c(-c3ccccc3)[nH]2)cc1OC | -2% | -18 | / | -11% | -20%
CC1CCN(C(=O)c2ccc3c(c2)N(Cc2ccccc2)C(=O)c2ccccc2S3(=O)=O)CC1 | -6% | -61* | / | -13% | 27%
C[C@H](CO)N1C[C@H](C)[C@@H](CN(C)C(=O)Nc2ccc(C(C)(C)C)cc2)OCc2cn(nn2)CCCC1=O | / | 9 | / | / | /
CCN1CCCC1CNC(=O)c1cc(N)ccc1OC (centres undefined) | -10% | 15 | 15% | -11% | -4%
COc1ccc(CCNC(=O)c2cnc3sc(N4CCCC4)nn3c2=O)cc1OC | -16% | -1 | / | -15% | ?
Cc1c2ccncc2cc2c1[nH]c1ccccc12 | 10µM* | ? | 6.3µM* | 16µM* | 4%
Oc1ccc(C[C@@H]2CNCCN2CC2(c3ccccc3)CC2)cc1 | -26% | 30 | ? | -25% | -18%
C=CC[n+]1c(-c2ccc(Cl)cc2Cl)csc1Nc1ccc(NC(C)=O)cc1 | -10% | -94* | ? | ? | -29%
COc1ccc(C(C(=O)Nc2ccc(F)cc2)N2CCN(CC(=O)N3CCCC3)CC2)cc1 (centres undefined) | -20% | -6 | / | -7% | 8%
COc1ccc(OC)c(C2NC(=S)NC(C)=C2C(=O)Nc2ccccn2)c1 (centres undefined) | 0% | -99* | 20% | -7% | -10%
CCc1ccc(NC(=O)CSc2c(C)cnc3c2c(=O)n(C)c(=O)n3C)cc1 | -11% | 10 | / | -16% | ?
COC(=O)C1=C(C)N(C)C(=NCc2ccc(OC)cc2)NC1c1ccc(F)cc1 (centres undefined) | / | -4 | / | / | /
c1ccc(COc2ncnc3c2ncn3CCCNC2CCN(Cc3ccccc3)CC2)cc1 | ? | -86* | / | -30% | ?
COc1ccc(-n2nnnc2SCC(=O)N2C(C)CCCC2C)c(OC)c1 (centres undefined) | -13% | -79* | 6% | 0% | /
COc1ccc(-c2noc(C3CCCN(C(=O)c4ccccc4C)C3)n2)cc1 (centres undefined) | -10% | -39 | 32µM* | -17% | -27%
